In the library only some 6.6% were active in any assay of this set; here they are far more common.
TSG101-PTAP inh: qHTS Assay for Iinhibitors of HIV-1 Budding by Blocking the Interaction of PTAP/TSG101 | Tumor susceptibility gene 101 protein (Homo sapiens), Q99816 | Fluorescence polarization, FITC-PTAP peptide / Tsg101 binding | Potency, µM (top dose mostly 115 µM), for the others: at the highest dose activity change, negative = inhibition, most hits filed as inhibitors | 340,000 tested, under 10 active | AID 493005, 2010; active = well fitted inhibition curve with a large enough effect in the main read-out, with a control signal flat, not every such curve was filed as active; inconclusive = small, poorly fitted or top-dose-only effect, or effect the other way, or a change in a side signal; inactive = no such curve, though single readings can be large or run the other way; note: % of control where 0% means no effect
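Fluorescence anisotropy tracks displacement of a FITC-tagged PTAP peptide (50 nM) from the Tsg101 binding domain (10 uM), following a 20 min room-temperature incubation at pH 7.5.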
MCF10A rerep: A quantitative high throughput screen for small molecules that induce DNA re-replication in MCF 10a normal breast cells. Potency, µM (titrated, usually from 46.1 µM), without a hit: at the highest dose activity, positive = re-replication, most hits filed as activators. AID 624296, 2012. MCF 10A DNA re-replication, Hoechst nuclear intensity, 48 h. 350,000 tested, 2.9% active; note: % of control where 0% means no effect; nearly all actives have a fitted effect of over 50% in size
SW480 rerep: A quantitative high throughput screen for small molecules that induce DNA re-replication in SW480 colon adenocarcinoma cells; SW480 DNA re-replication, Hoechst DNA content imaging, 48 h; Potency, µM (series often up to 46.1 µM), for inactives: at the highest dose re-replication activation, hits mostly activators; 340,000 tested, 1.8% active; note: % of control where 0% means no effect; nearly all actives have a fitted effect of over 55% in size
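Hoechst fluorescence of nuclei (405 nm excitation, 500-530 nm emission) measured by plate-scanning imager after 48 hr compound exposure at 37 C; re-replication scored as increased number of nuclei with elevated intensity.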
KB-3-1 tox: qHTS assay for MDR1-selective chemotherapeutics: Primary screen using the parental adenocarcinoma cell KB-3-1; KB-3-1 viability, CellTiter-Glo ATP luminescence, 72 h; Potency, µM (top dose mostly 46.1 µM), actives largely listed as cytotoxic; 400,000 tested, 1.4% active; note: % is set by controls: 0 for no effect and ±100 for the full control effect; nearly all actives have a fitted effect of over 60% in size
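Here the drug-naive KB-3-1 line serves as comparator for MDR sub-line selectivity; cells received compound titrations, 72 h at 37 °C, then CellTiter-Glo readout.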
RGS4 inhibitor: Inhibitors of Regulator of G Protein Signaling (RGS) 4: qHTS. Potency, µM (doses to about 114 µM), for the others: top-dose activity change, negative = inhibition, actives largely listed as inhibitors. 390,000 tested, 0.039% active. Transcreener GDP fluorescence polarization, RGS4-accelerated GTP hydrolysis; note: % is set by controls: 0 for no effect and ±100 for the full control effect; nearly all actives have a fitted effect of over 75% in size
Target sequence (P49798 whole entry, looked up): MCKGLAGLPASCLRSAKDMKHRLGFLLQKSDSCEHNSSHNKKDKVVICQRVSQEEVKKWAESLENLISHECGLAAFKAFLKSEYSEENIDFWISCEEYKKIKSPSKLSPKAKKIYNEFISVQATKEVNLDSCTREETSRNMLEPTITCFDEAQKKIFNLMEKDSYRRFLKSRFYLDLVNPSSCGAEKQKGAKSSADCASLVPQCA
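MLSMR compounds (23 nl, pin-transferred) preincubated 10 min at room temperature with a 500nM (2x) first reagent, then RGS4 at 900nM (2x) plus Transcreener GDP mix added; fluorescence polarization (620/688 nm) read before and after 90 min at 30 °C.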
KB-V1 cytotox: qHTS assay for MDR1-selective chemotherapeutics: Primary screen using the drug-selected MDR subline cells KB-V1; KB-V1 MDR cells viability, CellTiter-Glo, 72 h; Potency, µM (top dose mostly 46.1 µM), usual class: cytotoxic; 400,000 tested, 3.4% active; AID 1347076, 2019; note: % is set by controls: 0 for no effect and ±100 for the full control effect; nearly all actives have a fitted effect of over 60% in size
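Following 72 h at 37 degrees C with compound, KB-V1 cell viability was read by CellTiter-Glo luminescence, medium being phenol-red-free DMEM plus 10% FBS; concentration-response parameters came from normalized, curve-fitted qHTS data.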
* hit, by the source's call; i = inactive; ? = inconclusive; · = no result given; [ ] = remark or other dose. Unless noted, calls come from the whole dose curve; as a rule, active = well fitted curve in the direction sought with a large enough effect; inconclusive = small, poorly fitted or top-dose-only effect, or another doubt; inactive = no such curve, though single readings can be large; an effect the other way counts as inactive or inconclusive. Potency is the fitted concentration of half-maximal effect.

SMILES | TSG101-PTAP inh | MCF10A rerep | SW480 rerep | KB-3-1 tox | RGS4 inhibitor | KB-V1 cytotox
CC(OC(=O)c1nc(Cl)ccc1Cl)C(=O)Nc1ccc2c(c1)OCCO2 (centres undefined) | -5% | 1.6µM* | -37% | i | -22% | i
C#CCn1c2ccccc2c2nc3ccccc3nc21 | -3% | -9% | -2% | i | -27% | 18µM*
Cc1cc(C(=O)Nc2ccc3c(c2)OCCO3)c(C)o1 | -1% | -16% | 1% | i | 0%[11.4 µM] | i
O=C(CSC1=Nc2ccccc2C2CC=NN12)Nc1ccc(F)c(F)c1F (centres undefined) | -5% | 21µM* | 5% | i | 3% | i
Cc1ccc(C)c(N2CCN(C(=S)Nc3ccc4nc(N5CCOCC5)cc(C)c4c3)CC2)c1 | -1% | 16µM* | ? | i | ? | ?
Cc1ccc(C)c(NC(=O)CSc2c3c(nc4ccc(Cl)cc24)CCCC3)c1 | · | · | · | · | -23% | ·
CC(=NCc1ccco1)c1c(O)n(C2CCCCC2)c(=O)[nH]c1=O | -7% | 6% | 12% | i | 3% | 5.8µM*
Cn1c(=O)c2ccccc2n(CC(=O)N2CCCc3ccccc32)c1=O | -1% | -1% | -23% | i | -52% | i
O=C(Cn1cc(C(=O)c2cccs2)c2ccccc21)Nc1ccc(Br)cc1 | · | · | · | · | 1% | ·
CN(C)S(=O)(=O)c1ccc(C(=O)Nc2nnc(-c3ccco3)o2)cc1 | -1% | ? | ? | ? | -4% | ?
CC(C)n1cc(CN2CCC(C(=O)Nc3ccc(Oc4ccccc4F)cc3)CC2)cn1 | -5% | 8% | ? | ? | -14% | i
Cc1cccc(NC(=O)Nc2ccc(C#N)cc2)n1 | -1% | 15µM* | ? | ? | 4% | ?
Cc1ccc(NC(=O)C2(c3ccccc3)CC2(Cl)Cl)cc1C (centres undefined) | 0% | 21µM* | 4% | i | -29% | i
O=C(NCCS(=O)(=O)N1CCN(c2cccc(Cl)c2)CC1)C(c1ccccc1)c1ccccc1 | · | · | · | · | 2% | ·
OC(COCc1cccs1)CN1CCN(c2cccc(C(F)(F)F)c2)CC1 (centres undefined) | 2% | 19% | -4% | i | -19% | 23µM*
OCCCNc1nc(-c2ccccc2)c2cc(Br)ccc2n1 | -8% | 4.6µM* | ? | ? | 5% | ?
COc1ccc2cc3cc(C(=O)Nc4ccccc4C)oc3nc2c1 | · | · | · | i | 21% | i
CCc1ccc(OCC(=O)O/N=C(\N)c2ccccn2)cc1 | -1% | 0% | -2% | i | -8% | i
CN1CCN(S(=O)(=O)c2ccc(NC(=O)c3ccc(Br)s3)cc2)CC1 | -4% | 15µM* | ? | i | 25% | i
Cc1ccc(Cn2ccc(NC(=O)c3nn(C)cc3[N+](=O)[O-])n2)cc1 | 0% | 13µM* | 12µM* | ? | 20% | 10µM*
Cc1cc(Nc2nc3ccccc3nc2Cl)n(-c2ccccc2)n1 | -5% | 13µM* | ? | ? | -10% | 13µM*
O=c1[nH]c(Cc2ccccc2)nc2scc(-c3ccccc3)c12 | -2% | ? | -2% | i | -10% | i
COC(=O)c1cc(NC2(c3ccccc3)C(=O)c3ccccc3C2=O)cc(C(=O)OC)c1 | · | · | · | i | -5% | ?
CCC(=O)N1CCc2cc(S(=O)(=O)NC(Cc3ccccc3)C(=O)Nc3ccc(C)cc3)ccc21 (centres undefined) | · | · | · | i | -17% | i
COc1ccc(CCNS(=O)(=O)c2cccc(S(=O)(=O)N3CCCC3)c2)cc1OC | -4% | 3% | -7% | i | 24% | 18µM*

Screening results as filed in PubChem BioAssay.
